Experimental findings from paper PMC11006913 are described below.

Holding throughout (assay): PBM; 200 nM protein, PBS
Conditions in all cases: dsDNA, one strand shown

The target of assay [1] is ALX4 (Homo sapiens, UniProt Q9H161 200-286).
In assay [2] the target is ALX4 (Homo sapiens, UniProt Q9H161 200-286, Q225E).
Assay [3] has as its target PROP1 (Homo sapiens, UniProt O75360 56-141).
The target in assay [4] is PROP1 (Homo sapiens, UniProt O75360 56-141, R99H).
Assay [5] deals with PROP1 (Homo sapiens, UniProt O75360 56-141, F88S).
Sequence of PROP1 (Homo sapiens, UniProt O75360 56-141, F88S) (O75360 56-141 F88S): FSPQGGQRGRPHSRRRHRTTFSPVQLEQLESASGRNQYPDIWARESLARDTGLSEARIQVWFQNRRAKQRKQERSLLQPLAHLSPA
The next assay addresses SHOX (Homo sapiens, UniProt O15266 103-189).
Assay [6] addresses MSX2 (Homo sapiens, UniProt P35548 130-214, R199I).
Assay [7] concerns the target MSX2 (Homo sapiens, UniProt P35548 130-214).
Assay [8] concerns the target MSX2 (Homo sapiens, UniProt P35548 130-214, F161Y).
For assay [9], the target named is HOXB9 (Homo sapiens, UniProt P17482 171-250).
Sequence of HOXB9 (Homo sapiens, UniProt P17482 171-250) (P17482 171-250): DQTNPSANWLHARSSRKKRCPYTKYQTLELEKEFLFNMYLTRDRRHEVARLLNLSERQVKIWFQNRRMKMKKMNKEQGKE
The target in assay [10] is HOXB9 (Homo sapiens, UniProt P17482 171-250, R186Q).
Sequence of HOXB9 (Homo sapiens, UniProt P17482 171-250, R186Q) (P17482 171-250 R186Q): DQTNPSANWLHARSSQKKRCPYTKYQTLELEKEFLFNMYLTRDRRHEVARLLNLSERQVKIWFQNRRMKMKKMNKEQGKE
The target of another assay is HOXD13 (Homo sapiens, UniProt P35453 263-343).
Sequence of HOXD13 (P35453 263-343): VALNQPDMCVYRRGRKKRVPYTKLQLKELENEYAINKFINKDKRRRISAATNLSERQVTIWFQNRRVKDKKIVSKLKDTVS
The target in assay [11] is HOXA4 (Homo sapiens, UniProt Q00056 201-287, W262R).
Sequence of HOXA4 (Homo sapiens, UniProt Q00056 201-287, W262R) (Q00056 201-287 W262R): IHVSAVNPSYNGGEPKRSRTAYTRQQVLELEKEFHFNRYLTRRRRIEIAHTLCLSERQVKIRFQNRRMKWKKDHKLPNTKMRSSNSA
Assay [12] addresses HOXA4 (Homo sapiens, UniProt Q00056 201-287, R217L).
Assay [13] concerns the target HOXA4 (Homo sapiens, UniProt Q00056 201-287).
The target in assay [14] is VAX1 (Homo sapiens, UniProt Q5SQQ9 86-172).
Sequence of VAX1 (Homo sapiens, UniProt Q5SQQ9 86-172) (Q5SQQ9 86-172): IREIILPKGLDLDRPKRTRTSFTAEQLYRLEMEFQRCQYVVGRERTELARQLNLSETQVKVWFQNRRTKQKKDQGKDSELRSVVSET
Assay [15] deals with VAX1 (Homo sapiens, UniProt Q5SQQ9 86-172, T142I).
Sequence of VAX1 (Homo sapiens, UniProt Q5SQQ9 86-172, T142I) (Q5SQQ9 86-172 T142I): as the sequence (Q5SQQ9 86-172) above, with T57I counted along it
Assay [16] concerns the target HOXA7 (Homo sapiens, UniProt P31268 116-202).
Assay [17] deals with HOXA7 (Homo sapiens, UniProt P31268 116-202, W177C).
Sequence of HOXA7 (Homo sapiens, UniProt P31268 116-202, W177C) (P31268 116-202 W177C): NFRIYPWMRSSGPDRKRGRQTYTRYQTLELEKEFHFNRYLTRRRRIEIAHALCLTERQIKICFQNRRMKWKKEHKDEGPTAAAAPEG

Sequence of MSX2 (Homo sapiens, UniProt P35548 130-214) (P35548 130-214): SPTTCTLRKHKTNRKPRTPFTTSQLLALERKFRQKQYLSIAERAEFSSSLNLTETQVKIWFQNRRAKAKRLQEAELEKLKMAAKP
Sequence of ALX4 (Homo sapiens, UniProt Q9H161 200-286) (Q9H161 200-286): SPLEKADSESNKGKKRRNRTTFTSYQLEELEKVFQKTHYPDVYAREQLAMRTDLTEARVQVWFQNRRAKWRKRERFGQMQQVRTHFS
Sequence of HOXA4 (Homo sapiens, UniProt Q00056 201-287) (Q00056 201-287): as the sequence (Q00056 201-287 W262R) above, with R62W counted along it
Sequence of ALX4 (Homo sapiens, UniProt Q9H161 200-286, Q225E) (Q9H161 200-286 Q225E): as the sequence (Q9H161 200-286) above, with Q26E counted along it
Sequence of SHOX (O15266 103-189): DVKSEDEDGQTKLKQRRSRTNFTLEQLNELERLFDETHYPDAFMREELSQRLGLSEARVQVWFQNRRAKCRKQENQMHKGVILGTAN
Sequence of MSX2 (Homo sapiens, UniProt P35548 130-214, F161Y) (P35548 130-214 F161Y): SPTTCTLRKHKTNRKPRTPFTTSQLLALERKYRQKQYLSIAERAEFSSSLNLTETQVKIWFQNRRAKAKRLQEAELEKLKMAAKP
Sequence of PROP1 (Homo sapiens, UniProt O75360 56-141) (O75360 56-141): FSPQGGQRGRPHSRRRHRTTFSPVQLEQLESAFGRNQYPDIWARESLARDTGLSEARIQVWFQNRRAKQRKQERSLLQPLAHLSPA
Sequence of HOXA4 (Homo sapiens, UniProt Q00056 201-287, R217L) (Q00056 201-287 R217L): as the sequence (Q00056 201-287 W262R) above, with R17L, R62W counted along it
Sequence of MSX2 (Homo sapiens, UniProt P35548 130-214, R199I) (P35548 130-214 R199I): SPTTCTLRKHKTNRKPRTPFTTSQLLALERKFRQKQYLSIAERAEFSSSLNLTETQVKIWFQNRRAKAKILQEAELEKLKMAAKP
Sequence of PROP1 (Homo sapiens, UniProt O75360 56-141, R99H) (O75360 56-141 R99H): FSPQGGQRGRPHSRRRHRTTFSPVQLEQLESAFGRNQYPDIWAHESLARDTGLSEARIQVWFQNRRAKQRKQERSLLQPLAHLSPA
Sequence of HOXA7 (Homo sapiens, UniProt P31268 116-202) (P31268 116-202): as the sequence (P31268 116-202 W177C) above, with C62W counted along it

Take CCCGGCGG: the binding signal is 7.89 upbm affinity estimate (log intensity, higher = more binding, comparable within an allelic series) in the assay with ALX4 [1]; 8.11 upbm affinity estimate (log intensity, higher = more binding, comparable within an allelic series) in the assay with ALX4 [2]; 6.68 upbm affinity estimate (log intensity, higher = more binding, comparable within an allelic series) with PROP1 [3]; 6.68 upbm affinity estimate (log intensity, higher = more binding, comparable within an allelic series) with PROP1 [4]; 6.39 upbm affinity estimate (log intensity, higher = more binding, comparable within an allelic series) with PROP1 [5].

As to CGGTCCAA, the binding signal with SHOX is 7.28 upbm affinity estimate (log intensity, higher = more binding, comparable within an allelic series).

With ACGGCTGG, the binding signal is 6.59 upbm affinity estimate (log intensity, higher = more binding, comparable within an allelic series) with PROP1 [3]; 6.78 upbm affinity estimate (log intensity, higher = more binding, comparable within an allelic series) with PROP1 [4]; 6.67 upbm affinity estimate (log intensity, higher = more binding, comparable within an allelic series) with PROP1 [5].

As to ACGCGCAG, the binding signal in the assay with SHOX is 7.05 upbm affinity estimate (log intensity, higher = more binding, comparable within an allelic series).

With AATTAGCT, the binding signal is 11.7 upbm affinity estimate (log intensity, higher = more binding, comparable within an allelic series) with SHOX; 13.6 upbm affinity estimate (log intensity, higher = more binding, comparable within an allelic series) with ALX4 [1]; 12.7 upbm affinity estimate (log intensity, higher = more binding, comparable within an allelic series) with ALX4 [2]; 12.3 upbm affinity estimate (log intensity, higher = more binding, comparable within an allelic series) in the assay with MSX2 [6]; 13.3 upbm affinity estimate (log intensity, higher = more binding, comparable within an allelic series) with MSX2 [7]; 11 upbm affinity estimate (log intensity, higher = more binding, comparable within an allelic series) in the assay with PROP1 [3]. Also, the binding signal was 10.9 upbm affinity estimate (log intensity, higher = more binding, comparable within an allelic series) in the assay with PROP1 [4]; 7.6 upbm affinity estimate (log intensity, higher = more binding, comparable within an allelic series) with PROP1 [5]; 12.9 upbm affinity estimate (log intensity, higher = more binding, comparable within an allelic series) with MSX2 [8].

CACTTATA: the binding signal in the assay with HOXB9 [9] is 10.4 upbm affinity estimate (log intensity, higher = more binding, comparable within an allelic series); with HOXB9 [10], 10.2 upbm affinity estimate (log intensity, higher = more binding, comparable within an allelic series).

For the sequence AATAAGTG, the binding signal in the assay with HOXD13 was 10.6 upbm affinity estimate (log intensity, higher = more binding, comparable within an allelic series).

For the sequence CACTTTAA, the binding signal with SHOX was 8.82 upbm affinity estimate (log intensity, higher = more binding, comparable within an allelic series).

Turning to CGGGCTCC, the binding signal is 9.62 upbm affinity estimate (log intensity, higher = more binding, comparable within an allelic series) with HOXA4 [11]; 7.48 upbm affinity estimate (log intensity, higher = more binding, comparable within an allelic series) in the assay with ALX4 [1]; 7.51 upbm affinity estimate (log intensity, higher = more binding, comparable within an allelic series) in the assay with ALX4 [2]; 9.45 upbm affinity estimate (log intensity, higher = more binding, comparable within an allelic series) in the assay with HOXA4 [12]; 7.77 upbm affinity estimate (log intensity, higher = more binding, comparable within an allelic series) with HOXB9 [9]; 9.06 upbm affinity estimate (log intensity, higher = more binding, comparable within an allelic series) with MSX2 [6]. Moreover, the binding signal with HOXA4 [13] was 9.29 upbm affinity estimate (log intensity, higher = more binding, comparable within an allelic series); in the assay with MSX2 [7] it was 8.79 upbm affinity estimate (log intensity, higher = more binding, comparable within an allelic series); with VAX1 [14], 6.15 upbm affinity estimate (log intensity, higher = more binding, comparable within an allelic series); with HOXB9 [10] it was 7.82 upbm affinity estimate (log intensity, higher = more binding, comparable within an allelic series); in the assay with MSX2 [8], 8.87 upbm affinity estimate (log intensity, higher = more binding, comparable within an allelic series); in the assay with VAX1 [15], 6.61 upbm affinity estimate (log intensity, higher = more binding, comparable within an allelic series).

With GCCACTTA, the binding signal in the assay with HOXB9 [9] was 10.1 upbm affinity estimate (log intensity, higher = more binding, comparable within an allelic series); with HOXB9 [10], 10 upbm affinity estimate (log intensity, higher = more binding, comparable within an allelic series).

In the case of CTAATTGC, the binding signal with SHOX is 11.8 upbm affinity estimate (log intensity, higher = more binding, comparable within an allelic series); with HOXA4 [11] it was 10.4 upbm affinity estimate (log intensity, higher = more binding, comparable within an allelic series); in the assay with HOXA7 [16], 11.4 upbm affinity estimate (log intensity, higher = more binding, comparable within an allelic series); with ALX4 [1] it was 13.6 upbm affinity estimate (log intensity, higher = more binding, comparable within an allelic series); with ALX4 [2], 12.8 upbm affinity estimate (log intensity, higher = more binding, comparable within an allelic series); in the assay with HOXA4 [12], 11.8 upbm affinity estimate (log intensity, higher = more binding, comparable within an allelic series). Also, the binding signal with MSX2 [6] is 13 upbm affinity estimate (log intensity, higher = more binding, comparable within an allelic series); with HOXA4 [13], 13.8 upbm affinity estimate (log intensity, higher = more binding, comparable within an allelic series); in the assay with MSX2 [7] it was 14 upbm affinity estimate (log intensity, higher = more binding, comparable within an allelic series); with PROP1 [3] it was 11.2 upbm affinity estimate (log intensity, higher = more binding, comparable within an allelic series); with PROP1 [4], 11.5 upbm affinity estimate (log intensity, higher = more binding, comparable within an allelic series); in the assay with VAX1 [14] it was 13 upbm affinity estimate (log intensity, higher = more binding, comparable within an allelic series). In addition, the binding signal with PROP1 [5] was 7.41 upbm affinity estimate (log intensity, higher = more binding, comparable within an allelic series); with MSX2 [8], 13.6 upbm affinity estimate (log intensity, higher = more binding, comparable within an allelic series); in the assay with VAX1 [15] it was 12.9 upbm affinity estimate (log intensity, higher = more binding, comparable within an allelic series); with HOXA7 [17], 8.67 upbm affinity estimate (log intensity, higher = more binding, comparable within an allelic series).

As to CCGGAGCC, the binding signal in the assay with HOXA4 [11] is 9.74 upbm affinity estimate (log intensity, higher = more binding, comparable within an allelic series); in the assay with HOXA4 [12] it was 9.76 upbm affinity estimate (log intensity, higher = more binding, comparable within an allelic series); with HOXA4 [13] it was 9.77 upbm affinity estimate (log intensity, higher = more binding, comparable within an allelic series).

Regarding CTACTTAA, the binding signal with PROP1 [3] was 8.53 upbm affinity estimate (log intensity, higher = more binding, comparable within an allelic series); with PROP1 [4], 8.11 upbm affinity estimate (log intensity, higher = more binding, comparable within an allelic series); with PROP1 [5], 7.26 upbm affinity estimate (log intensity, higher = more binding, comparable within an allelic series).

On to ACGGCGGC, for which the binding signal in the assay with VAX1 [14] was 7.01 upbm affinity estimate (log intensity, higher = more binding, comparable within an allelic series); in the assay with VAX1 [15], 7.25 upbm affinity estimate (log intensity, higher = more binding, comparable within an allelic series).

As to ACCCGGGC, the binding signal with SHOX was 7.11 upbm affinity estimate (log intensity, higher = more binding, comparable within an allelic series).

In the case of CGCCCGAG, the binding signal with HOXB9 [9] is 8.15 upbm affinity estimate (log intensity, higher = more binding, comparable within an allelic series); in the assay with PROP1 [3], 6.84 upbm affinity estimate (log intensity, higher = more binding, comparable within an allelic series); with PROP1 [4] it was 6.77 upbm affinity estimate (log intensity, higher = more binding, comparable within an allelic series); with HOXB9 [10], 8.29 upbm affinity estimate (log intensity, higher = more binding, comparable within an allelic series); with PROP1 [5] it was 6.6 upbm affinity estimate (log intensity, higher = more binding, comparable within an allelic series).

As to ACCAGCTG, the binding signal with SHOX was 7.08 upbm affinity estimate (log intensity, higher = more binding, comparable within an allelic series).

For the sequence CATGCGCC, the binding signal was 8.56 upbm affinity estimate (log intensity, higher = more binding, comparable within an allelic series) with HOXB9 [9] and 8.56 upbm affinity estimate (log intensity, higher = more binding, comparable within an allelic series) with HOXB9 [10].

As for CTGGCCAG, the binding signal is 9.71 upbm affinity estimate (log intensity, higher = more binding, comparable within an allelic series) with MSX2 [6]; 9.79 upbm affinity estimate (log intensity, higher = more binding, comparable within an allelic series) in the assay with MSX2 [7]; 9.83 upbm affinity estimate (log intensity, higher = more binding, comparable within an allelic series) with MSX2 [8].

As for CGGTCGGC, the binding signal with ALX4 [1] is 8.27 upbm affinity estimate (log intensity, higher = more binding, comparable within an allelic series); with ALX4 [2] it was 7.99 upbm affinity estimate (log intensity, higher = more binding, comparable within an allelic series).

Consider CGTGCACG, for which the binding signal in the assay with HOXB9 [9] was 8.75 upbm affinity estimate (log intensity, higher = more binding, comparable within an allelic series); with HOXB9 [10], 8.57 upbm affinity estimate (log intensity, higher = more binding, comparable within an allelic series).

As for CACGGGCC, the binding signal with MSX2 [6] was 9.44 upbm affinity estimate (log intensity, higher = more binding, comparable within an allelic series); with MSX2 [7], 9.39 upbm affinity estimate (log intensity, higher = more binding, comparable within an allelic series); with MSX2 [8] it was 9.46 upbm affinity estimate (log intensity, higher = more binding, comparable within an allelic series).
